Screening data: PubChem, National Center for Advancing Translational Sciences (NCATS)
GLP-1R inv ag: acts as inverse agonist at human GLP-1 receptor | P43220 | Potency, µM (series often up to 38.3 µM), inactives show at the top dose activity change, negative = inhibition, hits mostly inhibitors | HEK293 GLP-1R CRE-luciferase, luminescence, 24 h; GLP-1R form is constitutively active | 1.6% of 410,000 active | AID 624417; note: potency is the fitted concentration of half-maximal effect; % is set by controls: 0 for no effect and ±100 for the full control effect; nearly all actives have a fitted effect of over 55% in size
Target sequence (P43220 whole entry, looked up): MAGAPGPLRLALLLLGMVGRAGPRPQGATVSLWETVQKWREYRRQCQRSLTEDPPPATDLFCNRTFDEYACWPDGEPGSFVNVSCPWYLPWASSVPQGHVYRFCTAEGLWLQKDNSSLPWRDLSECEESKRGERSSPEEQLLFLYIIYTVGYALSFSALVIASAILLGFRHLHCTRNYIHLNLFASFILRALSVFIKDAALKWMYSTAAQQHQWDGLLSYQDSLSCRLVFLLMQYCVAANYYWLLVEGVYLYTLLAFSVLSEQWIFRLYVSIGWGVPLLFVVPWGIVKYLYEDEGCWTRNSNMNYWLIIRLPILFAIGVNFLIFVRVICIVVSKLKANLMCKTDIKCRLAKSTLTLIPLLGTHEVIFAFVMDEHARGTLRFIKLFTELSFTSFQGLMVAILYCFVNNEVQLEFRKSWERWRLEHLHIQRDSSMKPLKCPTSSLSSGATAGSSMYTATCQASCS
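HEK293 cells stably co-expressing constitutively active GLP-1R and a cAMP-responsive luciferase reporter were seeded in DMEM with 10% Nu serum, given compounds after 12 h, and incubated 24 h at 37 deg C. Luminescence was then read.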
ClpP mod: qHTS Assay for Activators of ClpP; ATP-dependent Clp protease proteolytic subunit (Bacillus subtilis (strain 168)), P80244; purified B. subtilis ClpP, FRET peptide cleavage, 20 min; Potency, µM (series often up to 57.5 µM), inactives show at the top dose activity change, negative = active; 1.9% of 340,000 active; active = well fitted falling curve with a large enough effect; inconclusive = small, poorly fitted or top-dose-only effect; inactive = no such curve, though single readings can be large or run the other way; note: potency is the fitted concentration of half-maximal effect; the source files actives as falling curves though it sought activators and does not explain the sign; nearly all actives have a fitted effect of over 65% in size
Target sequence (P80244 whole entry, looked up): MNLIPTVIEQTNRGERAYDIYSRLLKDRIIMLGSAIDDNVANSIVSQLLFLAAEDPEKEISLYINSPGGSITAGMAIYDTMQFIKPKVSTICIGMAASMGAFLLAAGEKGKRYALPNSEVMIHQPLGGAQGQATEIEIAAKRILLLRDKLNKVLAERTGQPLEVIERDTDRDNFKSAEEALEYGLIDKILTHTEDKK
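Purified B. subtilis ClpP, 10 microg/mL final in Tris/HCl pH8 with KCl, BSA, glycerol and Tween-20, cleaved an Abz/nitrotyrosine-quenched decapeptide. Fluorescence (ex 320, em 430) was read at 0 and 20 min at room temperature. Delta was normalized to 5.8 microM ADEP and DMSO/no-enzyme controls.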
p53 reactivator: re-activators of mutant p53; H1299 p53-A138V BP100-luciferase reporter, luminescence, 24 h; Potency, µM (highest dose often 92.2 µM), inactives show top-dose activity change, positive = activation, hits mostly activators; 0.063% of 320,000 active; AID 504706; note: potency is the fitted concentration of half-maximal effect; % of control where 0% means no effect; nearly all actives have a fitted effect of over 45% in size
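H1299 (p53-null), stable ts p53-A138V + BP100-Luc; 1000 cells/well, Opti-MEM/10% FBS; cpd 4 pt, 1:5; 24 h, 37 deg C, 5% CO2; detection reagent 10 min RT; luminescence.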
LDHA inh: inhibitors of human lactate dehydrogenase A; activity change, % (values are at about 110 or 230 µM); 0.15% of 480,000 active; P00338; purified LDHA, NADH/diaphorase-resazurin fluorescence; hits give low values; in the data active = activity change below about -30%; inconclusive = mostly about -25% to -30%;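 note: plate controls were DMSO wells for no effect and wells without enzyme for full effect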
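Human LDH5 (2 nM) was incubated with 0.06 mM NADH and 0.2 mM pyruvate for 5 min at room temperature in Tris pH 7.4. Remaining NADH was coupled through diaphorase/resazurin, and resorufin fluorescence was read at 0 and 20 min.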
HEK293 tox: cytotoxic in the GLP-1 receptor inverse agonist counter-screen; AID 624418; Potency, µM (top dose mostly 38.3 µM), without a hit: at the top dose activity change, negative = inhibition, actives largely listed as inhibitors; 0.13% of 410,000 active; HEK293 cAMP-luciferase reporter cells, luminescence, 24 h;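 note: loss of luciferase light is scored as toxicity; potency is the fitted concentration of half-maximal effect; % is set by controls: 0 for no effect and ±100 for the full control effect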
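1536-well qHTS counterscreen of the MLSMR; 200 cells/uL, 12 h pre-incubation, 23 nL cpd, 24 h at 37 deg C 5% CO2, luciferase detection reagent, 12 min RT, luminescence. Inhibition = undesired.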
GLP1R ag: activates the human GLP-1 receptor; P43220; HEK293 GLP-1R CRE-luciferase, luminescence, 4-6 h; cells express a hypersensitive GLP-1R form; Potency, µM (titrated, usually from 45.6 µM), for the others: top-dose activation, usual class: activators; 0.007% of 380,000 active; AID 624172; note: potency is the fitted concentration of half-maximal effect; % of control where 0% means no effect
ClpP inh valid: inhibits B. subtilis ClpP protease, hit validation; shares compounds with ClpP mod; purified B. subtilis ClpP, FRET-FV substrate cleavage, 20 min; Potency, µM (titrated, usually from 57.5 µM), without a hit: at the highest dose activity change, negative = inhibition, most hits filed as inhibitors; 40% of 470 active; note: potency is the fitted concentration of half-maximal effect; % is set by controls: 0 for no effect and ±100 for the full control effect; nearly all actives have a fitted effect of over 70% in size
* = called active by the depositor; ? = inconclusive; · = no result shown; [ ] = remark or other dose. Only some compounds are listed: those with a hit (about 2.9% of all), similar ones and a draw of the others. Unless noted, calls come from the whole dose curve; as a rule, active = well fitted curve in the direction sought with a large enough effect; inconclusive = small, poorly fitted or top-dose-only effect, or another doubt; inactive = no such curve, though single readings can be large; an effect the other way counts as inactive or inconclusive.

SMILES | GLP-1R inv ag | ClpP mod | p53 reactivator | LDHA inh | HEK293 tox | GLP1R ag | ClpP inh valid
CCN(CC)C(=O)CSc1nnc(-c2cccnc2)n1Cc1ccccc1 | 4.5% | 1.4% | 0.2% | -5.9 | 2.2% | -5.1% | ·
O=C(Nc1ccc(Cl)cc1)c1cc(S(=O)(=O)N2CCCc3ccccc32)ccc1F | ? | -24.9% | · | -13.6 | 6.2% | · | ·
CC(=O)N1N=C(c2ccncc2)OC12CCCC2 | 6.5% | 10µM* | -4.8% | -2.5 | 1.3% | -0.7% | 24.3µM*
COc1ccccc1NC(=O)COC(=O)c1cc(C)nc2ccccc12 | 17.7% | -2.7% | -2.7% | -4.0 | 0.8% | 0.5% | ·
O=C(Nc1ccc2c(c1)Cc1ccccc1-2)c1ccncc1 | 4.8% | 10µM* | 26.7% | -0.7 | 2.2% | 2.6% | -5.8%
CSc1cccc(NC(=O)c2ccc3c(c2)c(C)c(C)n3Cc2ccc(F)cc2)c1 | ? | 7.08µM* | · | -11.4 | -3.4% | · | 27.3µM*
Cc1ccc(-n2c(C)cc(C(=O)COC(=O)c3ccc[nH]c3=O)c2C)cc1 | -14.5% | 0.8% | 14.4% | 0.4 | -9.6% | -38.4% | ·
CCC(=O)N1CCc2cc(S(=O)(=O)NC(C(=O)NCc3ccc(OC)cc3)C(C)C)ccc21 (configuration not stated) | 11.0% | -1.2% | · | -7.2 | 14.0% | · | ·
CCC(=O)Nc1cc2nn(-c3ccc(OC)cc3)nc2cc1C | 0.8% | 2.82µM* | ? | -8.6 | 28.1% | -7.8% | 19.3µM*
CCOC(=O)COc1cc(-n2c(=S)[nH]c3cc(OC)c(OC)cc3c2=O)c(Cl)cc1Cl | -1.6% | · | -16.4% | -15.0 | 5.9% | 4.3% | ·
CC1CCN(c2nc(-c3cccnc3)nc3scc(-c4ccccc4)c23)CC1 | ? | ? | -10.1% | -1.6 | -2.3% | -1.0% | ·
Nc1ccc(-c2nc3ccc(-c4nc5ccccc5o4)cc3[nH]2)cc1 | ? | 32.1% | 0.5% | -1.6 | 45.5% | 14.3% | ·
Cc1cc(Cl)ccc1C(=O)C1CCCN(C(=O)CCn2cncn2)C1 (configuration not stated) | -4.2% | -1.5% | -9.4% | -6.2 | -1.9% | -3.0% | ·
CCOCCCn1c(=NC(=O)c2cccs2)c(C#N)cc2c(=O)n3cccc(C)c3nc21 | 87.3% | 4.0% | 2.8% | -13.3 | 145.8% | 1.9% | ·
COc1ccc(C(C(=O)NC2CCCC2)N(C(=O)c2ccco2)c2cc3c(cc2C(C)=O)OCO3)cc1 (configuration not stated) | 11.5% | 3.16µM* | -8.0% | -4.3 | 0.6% | 2.7% | -0.4%
CCCC(C)Sc1nc2c([nH]1)c(=S)n(C)c(=O)n2C (configuration not stated) | ? | -2.4% | · | 2.6 | ? | 19.9% | ·
Oc1[nH]c2ccccc2c1N=NC(=S)NCC1CCCO1 (configuration not stated) | 1.8% | -1.5% | 6.0% | 3.0 | ? | 11.5% | ·
Cc1cccc(NC(=O)c2ccccc2C(=O)Nc2cccc(C)c2)c1 | 0.2% | 167.8% | · | 2.7 | 6.1% | -0.9% | -1.7%
COc1ccc(-c2ccc(-c3nnc(Cc4ccc(OC)c(OC)c4)o3)cc2)cc1 | -0.4% | 2µM* | -2.5% | -7.2 | -8.6% | -5.8% | ?
O=C(NCc1ccccc1)Nc1cccc2ccccc12 | 1.5% | -16.8% | -3.2% | 0.1 | 4.6% | -1.1% | ·
COc1ccc(C)cc1S(=O)(=O)NC1CCCCC1C (configuration not stated) | ? | 208.9% | -3.6% | -3.4 | -8.4% | -11.3% | -1.5%
COc1cccc2c1cc1c(=O)n(CC(=O)NCc3ccco3)nc(C)n12 | -9.4% | 3.55µM* | · | -8.5 | 6.8% | · | ?
CCc1ccc(CNC(=O)Cn2nc(-c3ccccc3)ccc2=O)cc1 | 7.8%[0.307 µM] | 3.98µM* | 2.4% | -0.5 | -8.1%[0.307 µM] | -1.1% | -2.1%
O=C(c1ccccn1)N(Cc1ccco1)C1(C(=O)NC2CCCC2)CCCCC1 | 13.4% | 2.51µM* | 0.1% | -14.0 | -11.6% | -4.3% | -0.5%
CCOC(=O)c1cc(C#N)c(SCC(=O)O)[nH]c1=O | -8.1% | · | -3.1% | 6.2 | 6.3% | -1.7% | ·
CC1(C)CC2CC(C)(CN2C(=O)NC(=O)c2ccccc2)C1 (configuration not stated) | 9.7% | -1.2% | -6.4% | -1.7 | -5.0% | 11.2% | ·
Fc1ccc2nc(Nc3nc4cc5c(cc4s3)OCCO5)sc2c1 | ? | 6.31µM* | ? | -6.4 | 165.0% | -29.0% | 3.85µM*
COc1cccc2c3c(c(C)nc12)CC(C)O3 (configuration not stated) | 1.7% | 7.94µM* | 14.3% | -8.6 | -4.2% | -0.5% | 7.69µM*
COc1cc(-c2nnc(SCC(=O)Oc3ccccc3Cl)o2)cc(OC)c1OC | 3.6% | 0.2% | · | 2.7 | -7.5% | · | ·
